Laboratory results published in PubChem BioAssay.
“And” between values parts separate entries of the source, which are not always exact repeats. Equal entries are not always repeated. The source made the active and inactive calls.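 Rule for the calls, unless noted: active = compounds whose cell count with miR-34 switched on is under 0.7 times the count with it off; inactive = the rest.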

How the values were obtained:
[1] = liver-stage malaria parasite growth inhibition, primary screen, cell-based, HepG2, luciferase luminescence, HepG2 viability (AID 624349; in the data active = parasite load remaining mostly below about 12%, no sharp cut-off; inactive = mostly above about 10%;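 note: 100% = mean of DMSO negative control wells on the same plate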); conditions: P. berghei liver stage in HepG2, luciferase luminescence, concentration not given here; parasite load remaining: stronger effect = lower value; viability: measured here: HepG2 viability without parasites
[2] = stimulators of nuclear beta-catenin in C2C12, primary screen, imaging, WNT3A-conditioned medium, mouse C2C12, NPC library (AID 1117326; in the data active = nuclear beta-catenin stimulation mostly above about 4.2%, no sharp cut-off; inactive = mostly below about 10%); conditions: stronger effect = higher value
[3] = stimulators of insulin release from INS-1E, primary screen, cell-based, 5 mM glucose, NPC library (AID 1117329;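 active = compound raises insulin release from rat beta cells at 5 mM glucose, no numeric limit stated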); conditions: rat INS-1E insulin secretion, at 10 µM, stronger effect = higher value
[4] = growth inhibition of GSK3B-pretreated HCT116 cells – cell-based, CellTiter-Glo, 0.2 to 20 µM (AID 1117336;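 active = compounds lowering colon cancer cell viability after pretreatment blocking the GSK3B kinase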); conditions: HCT116 viability after GSK3B inhibitor, at 20 µM, stronger effect = higher value
[5] = inhibition of endothelial tube formation, primary screen, imaging, VEGF stimulated, CD31 staining, tube area, NPC library (AID 1117340;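 active = compound that reduces growth-factor-driven endothelial tube area in a mixed cell culture, no cutoff stated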); conditions: VEGF-stimulated ADSC/ECFC co-culture, at 10 µM, stronger effect = higher value
[6] = glucagon-like peptide 1 release enhancers, primary assay, NCI-H716 cell line, NPC library (AID 1117341;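 active = compound raises GLP1 secretion from the human gut endocrine cells, with no numeric limit stated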); conditions: NCI-H716 cells, at 10 µM, stronger effect = higher value
[7] = HCT116 colon cancer cell growth inhibition, primary screen, CellTiter-Glo luminescence, NPC library (AID 1117342;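 active = compounds that lower survival of HCT116 colon cancer cells in the luminescence readout, no numeric limit stated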); conditions: at 20 µM (top of the series)
[8] = CellTiter-Glo luminescent readout of SW480 viability loss, NPC library primary (AID 1117343;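 active = compounds that lower viability of the colon cancer cells in the luminescence readout, with no numeric limit stated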); conditions: CellTiter-Glo luminescence; at 20 µM (top of the series)
[9] = decreased DLD-1 cellular survival, CellTiter-Glo luminescent readout, NPC compound collection, primary HTS (AID 1117346;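 active = compounds that lower survival of DLD-1 colon cancer cells in the luminescence readout, no cutoff given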); conditions: DLD-1 viability, CellTiter-Glo luminescence; at 20 µM (top of the series)
[10] = differential killing of epithelial or mesenchymal cells, primary screen, imaging, PC-3E GFP, TEM4-18 mCherry, co-culture (AID 1345086;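 active = compounds killing one labelled cell type while sparing the other, by normalised counts and ratio limits, not self-fluorescent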;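 note: cells exposed to compound for 72 h before imaging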;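 for red/green cell ratio (normalised): normalised mesenchymal count divided by normalised epithelial count so high means epithelial killing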); conditions: imaging cell counts, at 1 µM
[11] = sensitizers of A549 cells to miR-34 induction, primary screen, imaging, A549 dox-inducible miR-34, nuclei and caspase counts (AID 1347080); conditions: A549 miR-34 inducible, Hoechst nuclei count, 48 h
[12] = survival rescue of mitochondrial mutant cells in low glucose, primary screen, MELAS cybrids, Rieske KO mouse fibroblasts, CellTiter-Glo (AID 1508586;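 active = mean z-score across replicates of 1.96 or higher in either the MELAS or the Rieske mutant cell line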;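 note: z relative to plate mean and SD of compound and empty wells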)
[13] = molecular target: NAD(+) hydrolase SARM1 (Homo sapiens) (UniProt Q6SZW1); experiment: SARM1 TIR NADase inhibitors, cell lysate, NAD-Glo luminescence (AID 1508614;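 active = compound whose remaining NAD level is above about 45 nM, limit read from the data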;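 note: higher remaining NAD means stronger inhibition of SARM1 NADase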); conditions: SAM-TIR HEK293T lysate NADase, at 1 µM, stronger effect = higher value
Sequence of NAD(+) hydrolase SARM1 (Homo sapiens) (Q6SZW1 whole entry, looked up): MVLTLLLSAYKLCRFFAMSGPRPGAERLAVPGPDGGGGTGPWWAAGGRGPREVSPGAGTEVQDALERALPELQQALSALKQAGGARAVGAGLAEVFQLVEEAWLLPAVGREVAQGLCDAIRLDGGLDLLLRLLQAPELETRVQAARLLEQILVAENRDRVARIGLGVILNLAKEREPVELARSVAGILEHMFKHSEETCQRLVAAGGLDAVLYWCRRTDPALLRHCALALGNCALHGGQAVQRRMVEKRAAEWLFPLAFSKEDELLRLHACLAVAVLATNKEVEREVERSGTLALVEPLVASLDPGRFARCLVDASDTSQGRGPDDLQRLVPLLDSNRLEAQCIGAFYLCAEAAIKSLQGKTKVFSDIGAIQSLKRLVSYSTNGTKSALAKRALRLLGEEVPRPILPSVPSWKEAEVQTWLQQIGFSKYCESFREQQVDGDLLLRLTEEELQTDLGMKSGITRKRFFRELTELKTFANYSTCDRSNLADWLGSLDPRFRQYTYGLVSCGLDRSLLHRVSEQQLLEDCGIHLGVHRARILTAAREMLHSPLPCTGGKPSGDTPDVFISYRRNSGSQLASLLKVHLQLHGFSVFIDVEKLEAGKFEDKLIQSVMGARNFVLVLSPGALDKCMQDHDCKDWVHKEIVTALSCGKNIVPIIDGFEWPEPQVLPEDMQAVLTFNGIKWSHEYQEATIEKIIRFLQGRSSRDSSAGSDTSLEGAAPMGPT

[14] = viability rescue of complex I mutant cybrids, primary screen, cell-based, galactose medium, ATP luminescence (AID 1645843;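 active = z-score of at least 1.8 in each of two replicates, scored against plate mean and spread of sample wells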;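 note: positive z means more ATP and so rescue of galactose-driven cybrid death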); conditions: complex I mutant cybrid cells, 72 h, stronger effect = higher value
[15] = test system: Aerobactin synthetase IucA (Klebsiella pneumoniae, hypervirulent); experiment: IucA enzyme inhibition, biochemical, LOPAC library, absorbance readout (AID 1346212; call rule not given here;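 note: 100% = no compound wells and 0% = no enzyme wells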); conditions: IucA enzyme assay, absorbance (OD) readout; stronger effect = lower value;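 tested at 8 µM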
[16] = measured here: relative caspase fold change +Dox/-Dox
[17] = measured here: total cells with miR-34 induction, stronger effect = lower value
[18] = measured here: total cells without miR-34 induction
[19] = MELAS cybrid survival, CellTiter-Glo 48 h, stronger effect = higher value
[20] = Rieske KO mouse fibroblast survival, CellTiter-Glo 72 h

In the case of `O=C(O)Cc1ccccc1`, the parasite load remaining [1] was 25.8% (inactive) and 52.8% (inactive), the viability [1] was 91.1% and 112% and the nuclear beta-catenin stimulation ([2]; at 10 µM) was 0.2% (inactive). For the same molecule, the nuclear beta-catenin stimulation ([2]; stimulation, at 2 µM) was 0.3%, the insulin secretion stimulation [3] was -1.1% (inactive) and the viability decrease [4] was -0.05% (inactive). The tube area decrease [5] was -39.3% (inactive), the GLP1 secretion stimulation [6] was -0.3% (inactive) and the inhibition of viability [7] was -9.8% (inactive). For the same molecule, the viability decrease (inhibition) [8] was 8.6% (inactive), the viability decrease (inhibition) [9] was 0.45% (inactive) and the red/green cell ratio (normalised) ([10]; actives lie on both sides) was 0.91 (inactive). For the same molecule, the normalised cell number ([10]; measured here: epithelial PC-3E GFP cell survival) was 1.01, the normalised cell number ([10]; measured here: mesenchymal TEM4-18 mCherry cell survival) was 0.92 and the fold change ([11]; stronger effect = lower value) was 0.869 (inactive) and 0.823 (inactive). For the same molecule, the fold change [11, 16] was 4.43 and 1.17, the cell count [11, 17] was 10700 and 9120 and the cell count [11, 18] was 12300 and 11100. For the same molecule, the z-score [12, 19] was 0.496 (inactive), the z-score [12, 20] was 0.0978 and the remaining NAD [13] was 10 nM (inactive). For the same molecule, the z-score [14] was 0.455 (inactive).

For `C=CCN1C[C@H](C)N([C@H](c2ccc(C(=O)N(CC)CC)cc2)c2cccc(OC)c2)C[C@H]1C`, the nuclear beta-catenin stimulation ([2]; at 10 µM) was 1.7% (inactive), the nuclear beta-catenin stimulation ([2]; stimulation, at 2 µM) was -0.7% and the insulin secretion stimulation [3] was -1.1% (inactive). For the same molecule, the viability decrease [4] was 4.6% (inactive), the tube area decrease [5] was 3.8% (inactive) and the GLP1 secretion stimulation [6] was 5.2% (inactive). For the same molecule, the inhibition of viability [7] was 35% (inactive), the viability decrease (inhibition) [8] was 6% (inactive) and the viability decrease (inhibition) [9] was 23.5% (inactive). The remaining activity [15] was 109% (inactive), the fold change ([11]; stronger effect = lower value, cell number ratio, induced over uninduced) was 0.944 (inactive) and the fold change [11, 16] was 1.05. For the same molecule, the cell count [11, 17] was 8480, the cell count [11, 18] was 8990 and the z-score [14] was 0.105 (inactive).

With `C[C@]12CC[C@H](O)CC1=CC[C@@H]1[C@@H]2CC[C@]2(C)C(=O)CC[C@@H]12` the parasite load remaining [1] was 67.8% (inactive) and 14.9% (inactive), the viability [1] was 72.6% and 126% and the nuclear beta-catenin stimulation ([2]; at 10 µM) was 3.7% (inactive). The nuclear beta-catenin stimulation ([2]; stimulation, at 2 µM) was 1.2%, the insulin secretion stimulation [3] was -3% (inactive) and the viability decrease [4] was 3.8% (inactive). For the same molecule, the tube area decrease [5] was 8% (inactive), the GLP1 secretion stimulation [6] was 1.9% (inactive) and the inhibition of viability [7] was -21.8% (inactive). For the same molecule, the viability decrease (inhibition) [8] was 113% (active), the viability decrease (inhibition) [9] was 8.95% (inactive) and the fold change ([11]; stronger effect = lower value) was 0.917 (inactive). The fold change [11, 16] was 1.38, the cell count [11, 17] was 8820 and the cell count [11, 18] was 9620. For the same molecule, the z-score [12, 19] was 0.542 (inactive), the z-score [12, 20] was -0.656 and the remaining NAD [13] was 10 nM (inactive). For the same molecule, the z-score [14] was -0.16 (inactive).

With `CC(C)NCC(O)c1ccc(N)c(C#N)c1` (stereo not drawn) the parasite load remaining [1] was 53.9% (inactive), the viability [1] was 161% and the nuclear beta-catenin stimulation ([2]; at 10 µM) was -0.6% (inactive). The nuclear beta-catenin stimulation ([2]; stimulation, at 2 µM) was -0.3%, the insulin secretion stimulation [3] was 2.6% (inactive) and the viability decrease [4] was 25.9% (inactive). For the same molecule, the tube area decrease [5] was -6.6% (inactive), the GLP1 secretion stimulation [6] was 8.5% (inactive) and the inhibition of viability [7] was 12.2% (inactive). For the same molecule, the viability decrease (inhibition) [8] was 40% (inactive), the viability decrease (inhibition) [9] was 9.6% (inactive) and the fold change ([11]; stronger effect = lower value) was 0.911 (inactive) and 0.954 (inactive) and 0.854 (inactive). For the same molecule, the fold change [11, 16] was 1.24 and 1.48 and 1.65, the cell count [11, 17] was 6050 and 9400 and 9430 and the cell count [11, 18] was 6640 and 9850 and 11000. The z-score [12, 19] was 0.636 (inactive), the z-score [12, 20] was 1.18 and the z-score [14] was 0.17 (inactive) and 0.505 (inactive).

For `CN1C[C@@H](NS(=O)(=O)N(C)C)C[C@@H]2c3cccc4c3c(cn4C)C[C@H]21`, the parasite load remaining [1] was 32.6% (inactive), the viability [1] was 102% and the nuclear beta-catenin stimulation ([2]; at 10 µM) was 0.4% (inactive). For the same molecule, the nuclear beta-catenin stimulation ([2]; stimulation, at 2 µM) was 1.4%, the insulin secretion stimulation [3] was 3.7% (inactive) and the viability decrease [4] was 9.6% (inactive). The tube area decrease [5] was -8.8% (inactive), the GLP1 secretion stimulation [6] was 4.1% (inactive) and the inhibition of viability [7] was 36.4% (inactive). The viability decrease (inhibition) [8] was 48% (inactive), the viability decrease (inhibition) [9] was 9% (inactive) and the remaining activity [15] was 113% (inactive). For the same molecule, the fold change ([11]; stronger effect = lower value) was 0.878 (inactive), the fold change [11, 16] was 1.21 and the cell count [11, 17] was 9040. The cell count [11, 18] was 10300, the z-score [12, 19] was 0.531 (inactive) and the z-score [12, 20] was 0.143. The z-score [14] was 0.405 (inactive).
